# In PubChem BioAssay AID624255 (Broad Institute, 2012):
# The campaign covered roughly 77,000 compounds. About 4,600 (6%) were called active. Another 1% or so got no clear call; they are omitted. The sample as a whole holds a higher share of actives than the screen did. A number with no mark means an inactive call.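 Rule for the calls: active = mean inhibition above about 93%, with at least 55% of replicates each passing it (limit read from the data, passing the limit was not always enough); inconclusive = only one of those two conditions holds; inactive = neither condition holds.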
# Assay: growth inhibition of T. cruzi in host fibroblasts – cell-based, beta-gal Tulahuen parasites, NIH3T3 host, luminescence, primary screen (AID 624255)
# Conditions: T. cruzi beta-gal in NIH3T3, GalScreen luminescence, 90 h; at 8.34 µM; hits give high values
row,Structure (SMILES),inhibition
1,O=C(c1cccc(F)c1)N1CCCCN2[C@H](CO)[C@H](c3ccc(-c4ccncc4)cc3)[C@H]2C1,99.9% (active)
2,C[C@H]1CN([C@@H](C)CO)S(=O)(=O)c2ccc(C3=CCCC3)cc2O[C@@H]1CN(C)Cc1ccccc1,99.6% (active)
3,OC[C@H]1[C@@H](c2ccc(-c3ccccc3F)cc2)[C@@H]2CN(Cc3ccncc3)CCCCN12,93.1%
4,N#C[C@@H]1[C@@H](c2ccc(C3=CCCC3)cc2)[C@@H](CO)N1C(=O)C1CCCC1,34.1%
5,N#C[C@@H]1[C@H](c2ccc(C#Cc3ccccc3F)cc2)[C@H](CO)N1C(=O)C1CCCCC1,83.3%
6,CC(=O)N1[C@H](C(=O)N(C)C)[C@@H](CO)[C@@H]2Cn3c(ccc(-c4ccccc4)c3=O)[C@@H]21,16.7%
7,CN(C)C(=O)c1ccc(-c2ccc([C@H]3[C@@H](CO)N4CCCCN(CC5CC5)C[C@H]34)cc2)cc1,108% (active)
8,CN1c2ccc(-c3ccccc3)cc2[C@@H]2[C@@H](CCN2C(=O)c2ccccc2F)[C@@H]1CO,83.7%
9,COc1ccc(NC(=O)Nc2ccc3c(c2)C(=O)N([C@H](C)CO)C[C@@H](C)[C@H](CN(C)Cc2ccc(Cl)c(Cl)c2)OCCCC[C@@H](C)O3)cc1,126% (active)
10,CCCC#Cc1ccc([C@H]2[C@@H](CO)N3CCCCN(C(=O)c4ccc5c(c4)OCO5)C[C@@H]23)cc1,50.9%
11,O=C(CC1CC1)N1[C@@H]2CN(S(=O)(=O)c3ccc(F)cc3)c3ccccc3[C@@H]2[C@@H]1CO,19.2%
12,Cn1cnc(S(=O)(=O)N2C[C@H](O)COC[C@@H]3O[C@H](CC(=O)NCc4cccc(F)c4)CC[C@H]32)c1,34.3%
13,COc1ccc(-c2ccc3c(c2)[C@H]2[C@H](CCN2C(=O)C2CCOCC2)[C@H](CO)N3C)cc1,1.27%
14,COc1ccc(CN(C)C[C@H]2OCCCC[C@H](C)Oc3ccc(NC(=O)Nc4ccc5c(c4)OCO5)cc3C(=O)N([C@H](C)CO)C[C@@H]2C)cc1,98.7% (active)
15,CC(C)NC(=O)N1C[C@H]2[C@@H](c3ccccc31)[C@H](CO)N2C(=O)c1ccccc1F,-21.6%
16,C[C@@H]1CN([C@H](C)CO)C(=O)c2cc(NS(C)(=O)=O)ccc2O[C@@H](C)CCCCO[C@H]1CN(C)S(=O)(=O)c1cn(C)cn1,104% (active)
17,CN1c2ccc(-c3ccc(C#N)cc3)cc2[C@@H]2[C@@H](CCN2C(=O)C2CCCCC2)[C@H]1CO,50.3%
18,C/C=C/c1ccc([C@@H]2[C@H](CO)N(C(C)=O)[C@H]2CN(CC)C(=O)CN(C)C)cc1,81.2%
19,Cc1ccc(S(=O)(=O)N(C)C[C@H]2OCCCC[C@@H](C)Oc3ccc(NS(C)(=O)=O)cc3C(=O)N([C@H](C)CO)C[C@@H]2C)cc1,-8.39%

row,Structure (SMILES),inhibition
1,COc1ccc(S(=O)(=O)Nc2ccc3c(c2)CC(=O)N([C@H](C)CO)C[C@@H](C)[C@H](CN(C)S(=O)(=O)c2c(C)noc2C)O3)cc1,-5.62%
2,CC(C)C#Cc1ccc2c(c1)O[C@H](CN(C)Cc1ccccc1)[C@H](C)CN([C@@H](C)CO)S2(=O)=O,111% (active)
3,O=C(C[C@H]1C[C@@H]2c3cc(NC(=O)c4ccc5c(c4)OCO5)ccc3O[C@@H]2[C@@H](CO)O1)NCc1cccnc1,-76.9%
4,COCc1cn(CC[C@H]2CC[C@H](NC(=O)Nc3ccc4c(c3)OCO4)[C@@H](CO)O2)nn1,-12.8%
5,C[C@H](CO)N1C[C@H](C)[C@@H](CN(C)C(=O)C2CC2)Oc2ncc(-c3cccc(C#N)c3)cc2C1=O,68.3%
6,COCC(=O)Nc1ccc2c(c1)OC[C@H](C)N(C(=O)c1ccccn1)C[C@@H](C)[C@H](OC)CN(C)C2=O,26.6%
7,C/C=C/c1ccc([C@H]2[C@@H](CO)N(C(C)=O)[C@H]2CNC(=O)c2ccncc2)cc1,72.7%
8,C[C@@H]1CN([C@@H](C)CO)S(=O)(=O)c2ccc(C#CCC3CCCC3)cc2O[C@@H]1CN(C)C,2.02%
9,C[C@@H]1CN([C@@H](C)CO)C(=O)c2cc(NC(=O)Nc3ccc4c(c3)OCO4)ccc2O[C@@H](C)CCCCO[C@H]1CN(C)C(=O)Nc1ccc(C(F)(F)F)cc1,105% (active)
10,COc1ccc(S(=O)(=O)N(C)C[C@@H]2OCCCC[C@@H](C)Oc3ccc(N(C)C)cc3C(=O)N([C@@H](C)CO)C[C@@H]2C)cc1,46.8%
11,CN1c2ccc(C#Cc3cccnc3)cc2[C@@H]2[C@@H](CCN2S(=O)(=O)c2ccccc2)[C@H]1CO,89.6%
12,CCCNC(=O)C[C@H]1CC[C@H]2[C@@H](COC[C@H](O)CN2C(=O)Nc2c(C)noc2C)O1,-19.4%
13,COCC(=O)Nc1ccc2c(c1)C(=O)N(C)C[C@H](OC)[C@@H](C)CN(C(=O)Cc1cccnc1)[C@@H](C)CO2,-9.25%
14,C[C@H](CO)N1C[C@H](C)[C@H](CN(C)S(=O)(=O)c2ccccc2)Oc2ncc(-c3cccc(C(F)(F)F)c3)cc2C1=O,118% (active)
15,COC(=O)C[C@@H]1CC[C@@H]2[C@H](COc3ccc(NS(=O)(=O)c4ccccc4F)cc3C(=O)N2C)O1,27.2%
16,C[C@@H]1CN([C@@H](C)CO)C(=O)c2cc(C#Cc3ccccc3)cnc2O[C@H]1CN(C)C(=O)c1ccccn1,108% (active)
17,COc1cccc(S(=O)(=O)N2C[C@H](O)COC[C@H]3O[C@@H](CC(=O)N4CCN(c5ccccc5)CC4)CC[C@@H]32)c1,12.2%
18,COc1cccc(C(=O)Nc2ccc3c(c2)C(=O)N(C)C[C@@H](OC)[C@H](C)CN(C(=O)C2CCOCC2)[C@H](C)CO3)c1,9.28%
19,O=C(C[C@@H]1CC[C@@H]2[C@H](COC[C@H](O)CN2S(=O)(=O)c2ccc(F)cc2)O1)NCc1ccc(Cl)c(Cl)c1,54.2%

row,Structure (SMILES),inhibition
1,COCC#Cc1ccc2c(c1)O[C@@H](CN(C)C(C)=O)[C@H](C)CN([C@H](C)CO)S2(=O)=O,-30.8%
2,CO[C@@H]1CN(C)C(=O)c2cc(NC(=O)C3CC3)ccc2OC[C@@H](C)N(C(=O)NC(C)C)C[C@@H]1C,72%
3,COCC(=O)Nc1ccc2c(c1)[C@@H]1C[C@H](CC(=O)NCc3ccc(Cl)cc3)O[C@H](CO)[C@@H]1O2,0.832%
4,C[C@@H]1CN([C@H](C)CO)S(=O)(=O)c2ccc(C3=CCCC3)cc2O[C@H]1CN(C)C(=O)c1ccccc1,-0.873%
5,O=C(C[C@@H]1CC[C@@H](NC(=O)Nc2ccc(F)cc2)[C@H](CO)O1)NCCN1CCCC1,30.1%
6,O=C(C[C@H]1C[C@H]2c3cc(NC(=O)c4ccc5c(c4)OCO5)ccc3O[C@H]2[C@@H](CO)O1)NCc1cccc(F)c1,38.1%
7,C[C@H]1CCCCO[C@@H](CN(C)Cc2ccc3c(c2)OCO3)[C@@H](C)CN([C@@H](C)CO)C(=O)c2cc(NS(=O)(=O)c3ccc(F)cc3)ccc2O1,73.3%
8,Cc1noc(C)c1NC(=O)N(C)C[C@H]1OCCCC[C@H](C)Oc2ccc(NC(=O)Nc3ccc4c(c3)OCO4)cc2C(=O)N([C@H](C)CO)C[C@@H]1C,17.1%
9,CNC(=O)C[C@@H]1CC[C@@H]2[C@H](COc3ccc(NC(=O)Nc4ccccc4)cc3C(=O)N2C)O1,7.48%
10,Cn1cnc(S(=O)(=O)N2C[C@@H](O)COC[C@H]3O[C@H](CC(=O)N4CCN(c5ccccc5)CC4)CC[C@@H]32)c1,-64.3%
11,CC=Cc1ccc2n(c1=O)C[C@@H]1[C@@H](CO)[C@H](C(=O)N(C)C)[C@H]2N1CCc1ccccc1 (mixture of isomers),37%
12,CO[C@H]1CN(C)C(=O)c2ccc(NC(=O)C3CC3)cc2OC[C@H](C)N(CCc2ccccc2)C[C@H]1C,36.1%
13,Cc1noc(C)c1S(=O)(=O)Nc1ccc2c(c1)C(=O)N([C@H](C)CO)C[C@@H](C)[C@@H](CN(C)C(=O)C1CCCCC1)OCCCC[C@@H](C)O2,48.7%
14,COc1ccc(S(=O)(=O)N(C)C[C@@H]2OCCCC[C@H](C)Oc3ccc(NC(=O)NC4CCCCC4)cc3C(=O)N([C@H](C)CO)C[C@H]2C)cc1,94%
15,C[C@@H]1CN([C@@H](C)CO)S(=O)(=O)c2ccc(-c3ccncc3)cc2O[C@@H]1CN(C)C(=O)C1CCC1,76.2%
16,CC(=O)N1[C@H](CO)[C@H](c2ccc(-c3ccccc3)cc2)[C@H]1CNC(=O)C1CC1,-0.382%
17,CCCNC(=O)C[C@@H]1CC[C@@H]2[C@H](COC[C@H](O)CN2C(=O)c2cc(Cl)cc(Cl)c2)O1,3.7%
18,C[C@@H]1CCCCO[C@@H](CN(C)C(=O)Nc2ccc(F)cc2)[C@H](C)CN([C@H](C)CO)C(=O)c2cc(NC(=O)Nc3cccc4ccccc34)ccc2O1,108% (active)
19,C[C@H]1CN([C@@H](C)CO)S(=O)(=O)c2ccc(C3=CCCCC3)cc2O[C@@H]1CN(C)Cc1ccccc1,117% (active)
